Consider 108 molecules from ChEMBL document CHEMBL4513216, “Probing the Open Global Health Chemical Diversity Library for Multistage-Active Starting Points for Next-Generation Antimalarials” (ACS Infect Dis, 2020).

The whole screen tested about 69,000 compounds, of which about 8,600 (12%) showed an effect of 50% or more. For the sample, strong results were picked, then their nearest neighbours and some compounds at random.

The test system of this test is Plasmodium berghei. The test is described as follows: Screen against P. berghei liver stage (PbLuc), transformed with Luciferase, at 10uM. The class given is functional, HepG2. Conditions: tested at 10 uM.
On to `COc1ccc(-c2cc(CN)nc3ccnn23)cc1`, for which the INHIBITION is on record as 35.2%. Turning to `O=c1[nH]c2ccccc2c2c1CCO2`, the INHIBITION was 30.7%. In the case of `Cc1cc(CN(C)CCN(C)c2ccccc2)no1` it was 82.4%. In the case of `Cc1cnc(C(=O)N2CCCN(c3nc(C)cs3)CC2)cn1`, the INHIBITION was -5.25%. In the case of `COc1cc(C(=O)N2CCCC(c3cc(C)[nH]n3)C2)ccc1C` (stereo not drawn) it was 24%; in that of `Cc1cc(C)cc(OCCC(=O)N2CCOCC2c2ncon2)c1` (stereo not drawn), 50.4%; in that of `c1cnc(C2CCCN(Cc3ccsc3)C2)cn1` (stereo not drawn), 25.4%. Take `COc1ccc(CN2CCO[C@@H]3C[C@@H](C(=O)NC(C)C)C[C@H]32)cc1`: the INHIBITION is reported as 26.5%. Turning to `CCOc1ccc(C#N)cc1NCC(=O)NC1(C#N)CCCC1`, the INHIBITION is -2.53%. For `COc1cc2c(cc1CNCc1cccnc1-n1cccn1)OC(C)C2` (stereo not drawn), the INHIBITION worked out at 68.9%. With `Cn1cnc(S(=O)(=O)NCCCN2CCCC2)c1Cl`, the INHIBITION is reported as -9.76%. Consider `CCn1nc(C)c2nc(C(C)C)nc(N3CCCC3)c21`, for which the INHIBITION is given as 15.4%. With `O=C(CC1CC1)N1C[C@@H](O)[C@H](N2CCN(c3ccccc3)CC2)C1`, the INHIBITION is listed as 30.25%.

As to `CC(c1nnc(-c2ccccc2)o1)N1CCC(Nc2ccccc2)CC1` (stereo not drawn), the INHIBITION stood at 31.5%. Under `CC(C)[C@H](NS(C)(=O)=O)C(=O)NCc1cc(-c2ccccc2)nn1C` stands 20.4%.

With `CCc1n[nH]c(C(=O)N2CCC3(CCCN(CCOC)C3=O)C2)c1C` (stereo not drawn), the INHIBITION was found to be 41.2%. Under `COc1c(C)cnc(CSc2nnc(N3CCCC3)s2)c1C` stands 32.9%; under `Cc1cc(Cc2ccc(S(=O)(=O)N3CCCC3)cc2)c(=O)[nH]n1`, 20.9%. Regarding `CN1CCC(c2nnc3n2CCN(S(=O)(=O)c2ccccc2Cl)C3)CC1`, the INHIBITION is 10.75%. In the case of `O=C(c1nn[nH]c1Nc1ccc(Cl)cc1)N1CCCCCC1`, the INHIBITION turned out to be 72%. Regarding `Cc1nn(C)c2ncnc(N3CCC(O)(CN4CCCC4)CC3)c12`, the INHIBITION is given as 30%. Regarding `Cc1ccc(S(=O)(=O)NCC(C)(C)N)c(F)c1`, the INHIBITION stood at 8.51%. Turning to `CCN1CCN(C)C(=O)C12CCN(Cc1ccsc1)CC2`, the INHIBITION was -9.74%. Turning to `Cc1ccc(C)c(CN2C[C@@H]3CC[C@H]2CN(C(=O)c2cccnc2)C3)c1`, the INHIBITION is -70.7%. With `CCN(CC1CCCO1)C(=O)Nc1cccc(Cl)c1OC` (stereo not drawn), the INHIBITION is given as 26.4%.

With `CSCc1nc(CCNC(=O)c2cnn(C(C)C)c2)cs1`, the INHIBITION was found to be 33.4%. As for `Cc1cc(CN2CCC(N(C)Cc3noc(C4CC4)n3)C2)no1` (stereo not drawn), the INHIBITION worked out at 33.3%. For `O=C(NCCCN1CCc2ccccc2C1)c1ccccc1Cl`, the INHIBITION came out at -7.31%.

Take `Cc1cc2c(=O)n3c(nc2s1)CCN(C(=O)c1c(C)noc1C)CC3`: the INHIBITION is given as 41.2%. In the case of `Cc1ccsc1C(=O)NCc1ccnc(C2CCCOC2)n1` (stereo not drawn), the INHIBITION was determined as 5.1%.

On to `CSCCC(Nc1nc(C)cc(C)n1)C(=O)NC1CC1` (stereo not drawn), for which the INHIBITION was determined as -15.4%.

For `Cc1cc(CN(C)Cc2ncc(-c3ccccc3)o2)no1`, the INHIBITION stood at 50.7%. For `CN(CC1(CO)CCCC1)c1nc2c(c(=O)[nH]1)Cc1ccccc1OC2`, the INHIBITION was 71.2%. Take `Cc1noc(CCCC(=O)N2CCCC2c2ccsc2)n1` (stereo not drawn): the INHIBITION is given as 0.914%. In the case of `COc1ccc(C)cc1CN1CCN(Cc2nccn2C)C(C)C1` (stereo not drawn) it was -78.3%; in that of `c1cnc(NCc2ncn3c2CN(Cc2cccnc2)CCC3)nc1`, 36.1%. Under `O=C(O)c1cccc2c(Br)cccc12` stands 73.9%. For `Cc1ccc(C(=O)N2CCC(Oc3cccc(C)c3C)CC2)c(=O)[nH]1`, the INHIBITION turned out to be 45.5%. As for `COCC(=O)N1C[C@@H](c2cccc(OC)c2)[C@@]2(CCCCC(=O)N2)C1`, the INHIBITION is -4.87%. `CC(=O)N1CCC(N2CCC(c3nc(C)cc(C)n3)C2)CC1` (stereo not drawn): the INHIBITION is 24.8%.

In the case of `Cc1cc(N2C[C@H](NC(=O)C3(C#N)CCOCC3)[C@@H](C(C)C)C2)ccn1`, the INHIBITION turned out to be 30.7%. Under `CC(=O)NCC(=O)N1CCC2(CC1)NC(=O)CC2c1cnn(C)c1` (stereo not drawn) stands 43.1%; under `Cn1ncc2c1C(COCC1CC1)N(Cc1ccoc1)CC2` (stereo not drawn), -29.3%; under `CC(NC(=O)NCCCN(C)S(C)(=O)=O)c1ccncc1` (stereo not drawn), 1.77%. In the case of `Cn1cc(C2CCCN2C(=O)Cn2c(=O)oc3ccccc32)cn1` (stereo not drawn) it was -19.1%; in that of `NCC1[C@H]2CN(Cc3ccccc3F)C[C@@H]12` (stereo partly drawn), 45.7%. With `CN(C)CCN1C(=O)CCCC12CCCN(Cc1ccc[nH]1)C2` (stereo not drawn), the INHIBITION turned out to be 26%. Under `COCCn1cc(NC(=O)NC(C)Cc2c(F)cccc2F)cn1` (stereo not drawn) stands 15.3%; under `CC(=O)N1CCC2(CC1)CN(C)C(=O)C[C@H]2C(F)(F)F`, 2.79%; under `N#CC1(C(=O)N2CCN(Cc3cscn3)CC2)CCCCC1`, 25.6%. Under `COCCN(Cc1cnn(C)c1)c1nc(C)nc2sccc12` stands -39.2%; under `Cc1nc(C2(O)CCCNCC2)sc1CCOc1ccc(Cl)cc1` (stereo not drawn), 73.9%.

Consider `O=C(NCC1CC1)C12CC(CN1Cc1nccs1)C2`, for which the INHIBITION is 82.2%. As to `Cc1noc(C)c1CN1C[C@@H]2COC[C@@H](CC(=O)N3CCCO3)[C@@H]2C1`, the INHIBITION is listed as -0.388%.

For `CN(CC(=O)N1CCOC(CCc2ccccc2)C1)Cc1ccccn1` (stereo not drawn), the INHIBITION is reported as 54.2%.

With `Fc1ccccc1-c1nnn(CCCc2nn[nH]n2)n1`, the INHIBITION is 78.8%. For `O=C(CCn1ccccc1=O)Nc1ccc(C(=O)O)cc1`, the INHIBITION is recorded as 12.7%. In the case of `Cc1cc2c(cc1NC(=O)NCC(C)C)OCO2` it was 28.5%. Take `Cc1ccccc1C(C)NC(=O)CSCC#N` (stereo not drawn): the INHIBITION is given as 31.9%. Under `Cn1nnc2c1CCN(S(C)(=O)=O)C2COCc1ccccc1` (stereo not drawn) stands 53%; under `CN(C)S(=O)(=O)N1CCN(C(=O)c2cc(-c3ccc(Br)s3)n[nH]2)CC1`, 11.2%; under `CN(Cc1nc(C2CC2)no1)C(=O)CN1CC(c2ccccc2)CC1=O` (stereo not drawn), 3.96%. Under `CC(=O)N1CCc2c(nc(N(C)C)nc2N(C)CCO)C1` stands 31.6%; under `COc1cccc2c1CCN(C(=O)NCc1nnc3ccccn13)C2`, -102%; under `CCCn1nc2c(cc1=O)CN(Cc1nc(C)c(C)o1)CC2`, 14.1%. For the molecule `COc1ccccc1CN1CC[C@H]2C[C@H](C(=O)N3CCCC3)O[C@H]2C1`, the INHIBITION was found to be 64.2%. Turning to `CNc1nc2cn(Cc3ccc(Cl)cc3)c(=O)c-2c[nH]1`, the INHIBITION was found to be -14.7%. In the case of `Cc1nccn1CC1CCCN(C(=O)Cc2ccsc2)C1` (stereo not drawn) it was 42.5%; in that of `Cc1ccc(N(CCC#N)C(=O)CCc2cccnc2)cc1C`, 11.9%. On to `COCC(C)(C#N)NC(=O)COc1ccccc1` (stereo not drawn), for which the INHIBITION came to 66.7%. Take `c1ccc(CCCN2CCCC2Cn2cncn2)cc1` (stereo not drawn): the INHIBITION is -25.9%. Under `Cc1cc2c(=O)n(CCSc3ncn[nH]3)cnc2s1` stands 29.4%; under `CC(C)(O)CCc1cccc(C(=O)NCCC2=CSC3=NCCCN23)c1`, 31.2%; under `Cc1cccc(CN2CCN3C(=O)NC[C@H]3C2)n1`, -27.5%.

`COc1ncccc1CN1C[C@@H]2COC[C@]2(COc2cccnc2)C1`: the INHIBITION is recorded as -2.17%.

Regarding `Cn1ncc2c(N3CCC(CC(=O)N4CCCC4)CC3)ncnc21`, the INHIBITION is on record as 11.9%.

For `O=C(c1ccco1)N1CCc2onc(Cn3cccn3)c2C1`, the INHIBITION worked out at 21.5%. In the case of `CC(=O)Nc1ccc(SCC(O)COCc2ccccc2)cc1` (stereo not drawn) it was 16.6%; in that of `OC(CN(Cc1ccccc1)Cc1ccon1)c1ccco1` (stereo not drawn), -21%.

Consider `Cn1cc(N2C[C@@H]3CN(Cc4ccccn4)C[C@@H]3C2=O)cn1`, for which the INHIBITION is 34.9%.

Regarding `Cc1cc2n(n1)CC(CNCc1ccc(-n3cccn3)cc1)CN2` (stereo not drawn), the INHIBITION is given as 6.35%. In the case of `Cn1cnc2c1CCN(Cc1nc(Cc3ccccc3)no1)C2`, the INHIBITION was determined as 52.7%. Consider `COc1cn(CC(N)=O)c(CSc2nccc(C)n2)cc1=O`, for which the INHIBITION came to 64.3%. In the case of `CS(=O)(=O)NC1CCCN(C(=O)NCc2ccccc2Cl)C1` (stereo not drawn) it was 25.4%. Under `Cc1cccc(CNC(=O)CCc2c(C)nc3cc(O)nn3c2C)n1` stands 33.3%; under `CNC(=O)C(C)CN(C)C(=O)Nc1cc(F)cc(Br)c1` (stereo not drawn), 83.3%. In the case of `c1ccc2c(N3CCCCC3Cn3cncn3)ncnc2c1` (stereo not drawn), the INHIBITION is -11.1%. For `COCc1cccc(NC(=O)NCCCN(C)S(C)(=O)=O)c1`, the INHIBITION came out at -10.8%. Under `CN(Cc1noc(C(C)(C)C)n1)Cc1ccccc1N1CCCC1` stands -2.92%. Take `COc1ccc2nnc(CCCC(=O)NCc3ccccc3)n2n1`: the INHIBITION turned out to be 44.4%.

For `CCC1CCCN(Cc2nc3ccccc3c(=O)[nH]2)C1` (stereo not drawn), the INHIBITION was found to be 67.5%.

On to `Cc1ccccc1OC1(C(=O)O)CCN(C(=O)CCc2ccco2)CC1`, for which the INHIBITION worked out at 39.3%. Under `Cn1c(Cn2ccnc2)nnc1C1CCN(C(=O)c2cccnc2)CC1` stands -27.4%; under `CN(c1nc(Cn2cnccc2=O)cs1)C1CC1`, 55.5%. In the case of `CC(C)Oc1ccc(CN)c(C(F)(F)F)c1` it was 10%.

As to `CCN1CCN(C(C)CNC(=O)Nc2nc3ccccc3s2)CC1` (stereo not drawn), the INHIBITION is given as 59.4%. In the case of `Cc1nnc([C@@H]2CC[C@@H]3[C@@H](CCN3C3CCOCC3)O2)o1` it was 60.3%. On to `O=C(c1ccncn1)N1CCC[C@]2(C[C@H](Oc3ncccc3F)CO2)C1`, for which the INHIBITION is listed as -10.3%. Under `Fc1ccc(-c2nc(CNCCn3cccn3)cs2)cc1` stands 4.02%; under `CC(C)NC1CCN(CCc2ccc3c(c2)CCO3)CC1`, 35.1%; under `Cc1cc(C(=O)N2CCCC2c2nc(C)cc(O)n2)on1` (stereo not drawn), 44.8%. Take `CN(C)CCN1CCO[C@H]2CN(Cc3cnn(C)c3)C[C@H]21`: the INHIBITION is reported as -57.1%. In the case of `CCCN(CCc1ccccc1)c1ncnc2oc(C)nc12` it was 25.4%; in that of `O=C(Nc1cnccn1)[C@H]1COC[C@H]2CN(c3ncc(F)cn3)C[C@H]21`, 67.4%. Under `CC(C)C(NC(=O)NCc1cccnc1N(C)C)c1cccs1` (stereo not drawn) stands 17.5%. As to `CSc1nccc(N2CCC3(CCCN(Cc4ccc(F)cc4)C3)C2)n1` (stereo not drawn), the INHIBITION amounted to 85.2%. Under `Cc1cc2c(=O)n3c(nc2s1)CCN(C(=O)c1cnn(C)c1)CC3` stands -11.7%.

Consider `Cc1ccccc1OC1CCN(CC(=O)Nc2cn(C)nc2C)CC1`, for which the INHIBITION came to 17.3%.
